# This is a sample that favours compounds with a hit; in the whole collection about 5.7% have one here.
# GLP1R inv ag = qHTS of GLP-1 Receptor Inverse Agonists (Inhibition Mode); Glucagon-like peptide 1 receptor (Homo sapiens), P43220; HEK293 GLP-1R CRE-luciferase, luminescence, 24 h; GLP-1R form is constitutively active; Potency, µM (series often up to 38.3 µM), hits mostly inhibitors; hit rate 1.6% among 410,000; AID 624417, 2012; note: nearly all actives have a fitted effect of over 55% in size
# Target sequence (P43220 whole entry, looked up): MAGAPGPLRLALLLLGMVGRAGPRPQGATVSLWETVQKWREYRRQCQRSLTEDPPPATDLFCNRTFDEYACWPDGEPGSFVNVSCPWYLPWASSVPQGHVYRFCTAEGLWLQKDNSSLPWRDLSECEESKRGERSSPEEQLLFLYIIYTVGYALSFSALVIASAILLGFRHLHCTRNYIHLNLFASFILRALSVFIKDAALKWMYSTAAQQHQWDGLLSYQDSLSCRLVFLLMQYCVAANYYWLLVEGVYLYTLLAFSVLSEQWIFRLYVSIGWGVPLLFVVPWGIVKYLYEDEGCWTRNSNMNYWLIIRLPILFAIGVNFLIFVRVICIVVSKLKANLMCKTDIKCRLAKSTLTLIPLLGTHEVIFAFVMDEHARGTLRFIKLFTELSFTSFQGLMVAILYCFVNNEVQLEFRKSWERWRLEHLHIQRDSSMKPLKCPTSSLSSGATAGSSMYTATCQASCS
#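 qHTS in 1536-well format: reporter HEK293 cells expressing constitutive GLP-1R activity in DMEM + 10% Nu serum, 24 hr with compounds at 37 deg C, luminescence read after 12 min with detection reagent.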
# DRD3 antagonist = qHTS of D3 Dopamine Receptor Antagonist: qHTS. D(3) dopamine receptor (Homo sapiens), P35462. D3R cells, DiscoveRx beta-arrestin luminescence, antagonist mode; active compounds read low. max response, negative = inhibition, %. hit rate 2.5% among 360,000. AID 652054, 2013; in the data active = max response below about -50%; inconclusive = no clear call, values can overlap the other calls
#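 Cells expressing the human receptor were seeded at 1500 cells/well, incubated overnight at 37 degrees C in 5% CO2, then exposed to library compounds with dopamine controls for 90 minutes at 37 degrees C before luminescent detection.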
# GLP1R ag = qHTS of GLP-1 Receptor Agonists; Glucagon-like peptide 1 receptor (Homo sapiens), P43220; HEK293 GLP-1R CRE-luciferase, luminescence, 4-6 h; cells express a hypersensitive GLP-1R form; Potency, µM (highest dose often 45.6 µM), hits mostly activators; hit rate 0.007% among 380,000; AID 624172, 2012
# DRD3 agonist = qHTS of D3 Dopamine Receptor Agonist: qHTS | D(3) dopamine receptor (Homo sapiens), P35462 | D3R DiscoveRx beta-arrestin cells, luminescence, 90 min | max activation, % | hit rate 0.58% among 410,000 | AID 652048, 2013; in the data active = max activation above about 30%
#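 Agonist mode: compounds and dopamine controls were applied to plated cells for 90 min at 37 degrees C after an overnight attachment at 1500 cells/well. Luminescent read-out followed 30 - 60 minutes at room temperature with DiscoveRx detection reagent.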
# ClpP mod = qHTS Assay for Activators of ClpP; hit rate 1.9% among 340,000; Potency, µM (top dose mostly 57.5 µM); purified B. subtilis ClpP, FRET peptide cleavage, 20 min; active = well fitted falling curve with a large enough effect; inconclusive = small, poorly fitted or top-dose-only effect; inactive = no such curve, though single readings can be large or run the other way; note: the source files actives as falling curves though it sought activators and does not explain the sign; nearly all actives have a fitted effect of over 65% in size
# Target sequence (P80244 whole entry, looked up): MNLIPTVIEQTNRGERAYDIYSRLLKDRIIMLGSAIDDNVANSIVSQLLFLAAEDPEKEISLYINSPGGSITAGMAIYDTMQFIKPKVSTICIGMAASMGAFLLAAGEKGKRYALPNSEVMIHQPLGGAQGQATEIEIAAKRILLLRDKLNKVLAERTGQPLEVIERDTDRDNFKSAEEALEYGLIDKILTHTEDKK
#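 FRET quenching reversal measured ClpP activation: 10 microg/mL B. subtilis ClpP at pH 8 with the FRET-FV decapeptide, read at 430 nm after 320 nm excitation. The 20-min minus 0-min signal was scaled between DMSO/no-enzyme wells and ADEP (5.8 microM final).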
# HEK293 tox = qHTS of GLP-1 Receptor Inverse Agonists: Cytotox Screen. HEK293 cAMP-luciferase reporter cells, luminescence, 24 h. Potency, µM (series often up to 38.3 µM), usual class: inhibitors. hit rate 0.13% among 410,000. AID 624418, 2012;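 note: loss of luciferase light is scored as toxicity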
#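 MLSMR compounds, 24 hr on cells at 37 deg C/5% CO2; luminescence after luciferase reagent (12 min RT). Inhibition counted as the undesired cytotoxic outcome.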
# Hits are given with their value; i = inactive; ? = inconclusive; nt = not tested or not shown; ! = a repeat was not active. Unless noted, calls come from the whole dose curve; as a rule, active = well fitted curve in the direction sought with a large enough effect; inconclusive = small, poorly fitted or top-dose-only effect, or another doubt; inactive = no such curve, though single readings can be large; an effect the other way counts as inactive or inconclusive.
SMILES,GLP1R inv ag,DRD3 antagonist,GLP1R ag,DRD3 agonist,ClpP mod,HEK293 tox
CCN1C(=O)C2(c3ccccc31)c1c(oc3ccccc3c1=O)C(=O)N2CCOC (centres undefined),i,nt,nt,i,i,i
COc1ccccc1CCNC(=O)C(=O)NCC(c1cccs1)S(=O)(=O)c1ccc(C)cc1 (centres undefined),i,nt,nt,i,i,i
OC1(c2ccc(Cl)c(C(F)(F)F)c2)CCN(CCCC(c2ccc(F)cc2)c2ccc(F)cc2)CC1,nt,nt,i,i,nt,nt
C(=C\c1ccccc1)/CN1CCN(C(c2ccnc3ccccc23)c2nnnn2-c2ccc3c(c2)OCCO3)CC1 (centres undefined),?,i,i,i,i,i
COC(=O)c1ccc(C2C(C#N)=C(C)NC3=C2C(=O)CC(C)(C)C3)cc1 (centres undefined),i,i,i,i,22µM,i
Cc1ccc(C)c(S(=O)(=O)c2nnn3c2nc(NC2CCCCC2)c2sccc23)c1,?,nt,nt,i,35.5µM,i
CCn1c(SCC(=O)N/N=C/c2ccc(OC)c(OC)c2)nc2ccccc21,i,i,?,i,i,i
COC(=O)Cn1c(=NC(=O)c2ccc(OC)cc2)sc2cc(OC)ccc21,i,i,i,i,25.1µM,i
CCOC(=O)c1cccc(NC(=O)C2CCN(S(=O)(=O)c3ccc4c(c3)oc(=O)n4C)CC2)c1,i,nt,i,i,i,i
CCc1ccc(CNC(=O)Cn2nc(C)n3c(cc4cc(C)ccc43)c2=O)cc1,i,nt,nt,i,?,i
S=C(Nc1ccccc1)Nc1cccc(Br)c1,i,i,i,i,i,i
O=[N+]([O-])c1ccc(Nc2ccc3ccccc3c2)nc1,i,-107,i,i,i,i
Cc1ccc(NC(=O)CSc2nnc(-c3ccncc3)n2N)cc1C,i,-70,i,i,i,i
CCCC(=O)NCCc1cc2cc(C)c(C)cc2[nH]c1=O,i,?,i,i,25µM,i
CCc1nc2c(OCc3ccccc3)cccn2c1N(C)C(=O)C(C)C,i,i,i,i,i,i
Cc1cccc(-n2ncc3c(NC(C)C)ncnc32)c1,?,i,i,i,i,i
CCOc1ccccc1NC(=O)Cn1c(=O)n(-c2ccc(C)cc2)c(=O)c2c1cnn2C,i,nt,nt,i,i,i
CN(C)S(=O)(=O)c1ccc(Nc2nc(C3CC3)nc3c2nnn3Cc2ccccc2Cl)cc1,i,i,i,i,32µM,i
CCOc1ccc(CNC(=O)C2Cc3ccccc3N2C(=O)CC)cc1OC (centres undefined),i,nt,nt,i,i,i
O=c1cc(-c2ccc([N+](=O)[O-])cc2)c2cc3c(cc2[nH]1)OCCO3,i,i,i,36,nt,i
Cc1cc(C)n(CCCNCC(O)c2ccccc2)n1 (centres undefined),i,-64.2!,?,i,i,i
O=C(NCCN1CCOCC1)C(=O)NCC1OCCN1S(=O)(=O)c1ccc(Cl)cc1 (centres undefined),i,i,i,i,i,i
CCCCn1c(N)c(N(CC(C)C)C(=O)C2CC(=O)N(c3ccc4c(c3)OCCO4)C2)c(=O)[nH]c1=O (centres undefined),i,-55,i,i,i,i
CCN(CC)c1ccc(/C=N/OC(C)C(=O)Nc2ccc(C)cc2)cc1 (centres undefined),?,i,i,i,28µM,i
O=C(NCC(c1ccco1)N1CCCCC1)c1ccc(COc2ccc(Cl)cc2)cc1 (centres undefined),2.82µM,?,i,i,nt,i
SMILES,GLP1R inv ag,DRD3 antagonist,GLP1R ag,DRD3 agonist,ClpP mod,HEK293 tox
O=C(C1=NN(c2ccccc2)C2C(=O)N(c3cccc(Cl)c3)C(=O)C12)c1ccccc1 (centres undefined),i,i,i,i,18µM,i
O=S1(=O)CC(O)C(N2CCCCC2)C1 (centres undefined),i,i,i,i,11.2µM,i
Cc1ccc(Cn2cc(/C=N/Nc3ccc([N+](=O)[O-])cn3)c3ccccc32)cc1,11µM,i,i,i,nt,?
CCC(=O)Nc1nonc1-c1nc2ccccc2n1Cc1ccccc1,i,i,i,i,?,i
OC(COc1c(Cl)cc(Cl)cc1Cl)CN1CCCCC1 (centres undefined),i,-63,i,i,i,i
CC1c2cc3c(cc2CCN1C(=O)c1ccc(Cl)cc1)OCCCO3 (centres undefined),?,i,i,i,i,i
OC[C@@H]1CN(Cc2ccc(F)cc2)C[C@H](n2cnc3c(NCc4ccc(F)cc4)ncnc32)O1,i,i,i,i,i,i
COc1ccc(-n2c(=O)c3c4c(sc3n(Cc3ccccc3C)c2=O)CCCC4)c(OC)c1,i,nt,nt,i,?,i
COc1ccc(C)cc1S(=O)(=O)N(CC(=O)N1CCOCC1)c1cc(C)cc(C)c1,i,i,i,i,i,i
CCc1ccccc1Nc1ncnc2c1cnn2-c1ccc(C)cc1C,12.6µM,nt,nt,i,i,i
Cc1ccc(NC(=O)CSCC(=O)N(C)Cc2ccc(Cl)c(Cl)c2)cc1,?,i,i,i,i,i
CCCn1cc(S(=O)(=O)c2ccccc2)c(=O)c2cc(F)c(N3CCCCCC3)cc21,?,nt,nt,i,28µM,i
COc1ccc(CC(=O)Nc2ccc(-c3cn4ccc(C)cc4n3)cc2)cc1,i,i,i,i,16µM,i
CCN(CCCCOC(=O)c1ccc(OC)c(OC)c1)[C@@H](C)Cc1ccc(OC)cc1,nt,nt,i,nt,nt,nt
O=C(CCN1C(=O)COc2ccccc21)NCCN1CCN(c2cccc(Cl)c2)CC1,?,-68.8,i,i,i,i
c1coc(CNc2nc(NCc3ccco3)c3ccccc3n2)c1,nt,nt,nt,nt,i,nt
Cc1ccc(CN2C(=O)C(Cc3ccccc3)Nc3ncnc(N4CCN(c5ccccc5)CC4)c32)cc1 (centres undefined),?,-140,i,i,i,i
COc1ccccc1C(=O)N(CCN(C)C)c1nc2cc(C)cc(C)c2s1,11.2µM,i,i,i,i,i
Cc1ccc(C(=O)NCC(c2ccc(F)cc2)N2CCOCC2)cc1S(=O)(=O)N1CCOCC1 (centres undefined),i,i,i,i,i,i
NNc1nc2c(-c3cccc(C(F)(F)F)c3)nnn2c2ccccc12,?,i,i,32,nt,i
CC(C)CCNC(=O)c1onc(CSc2ccc(F)cc2)c1C(=O)NCCC(C)C,?,i,i,i,i,i
COC(=O)c1c(NS(=O)(=O)Cc2ccccc2)sc2c1CCCC2,?,i,i,i,i,i
O=C(Nc1ccc(-c2nc3ccccc3o2)cc1)c1ccc(N2C(=O)C3C4C=CC(C4)C3C2=O)cc1 (centres undefined),i,i,i,i,3.16µM,i
Brc1cc2c(cc1C1OCCO1)OCO2,i,i,i,i,i,i

# High-throughput results as filed in PubChem BioAssay.
